Source: PubChem
Rows were chosen to be rich in hits. Some 1.4% of all compounds tested hit in one or more screens of this group.
MBD2 inh = blocks human MBD2 binding to methylated DNA; Q9UBB5; TR-FRET, MBD2 binding to methylated oligonucleotide; inhibition, % at 4.4 µM; hit rate 0.31% among 370,000; AID 686964; in the data active = inhibition above about 13%
LEDGF integ inh = blocks HIV-1 LEDGF/p75-dependent DNA integration; TR-FRET IN-LEDGF/p75 DNA integration, Eu/Cy5; hit rate 0.64% among 370,000; inhibition, % at 3.7 µM;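 active = inhibition above the screen-wide mean plus 3 SD, cut at about 13% in these data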;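 also: signal is the Cy5 over europium emission ratio at 671 and 618 nm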
UHRF1 binding = UHRF1 methyl-DNA binding inhibition. Q96T88. UHRF1 binding to methylated oligo, TR-FRET. inhibition, % at 4.4 µM. hit rate 0.75% among 370,000; in the data active = inhibition above about 21%;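 also: UHRF1 SRA domain binding a hemimethylated CpG hairpin DNA probe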
Casp6 inh = inhibitors of human caspase-6; P55212; purified caspase-6, Z-VEID-R110 cleavage fluorescence; inhibition, % at 12.5 µM; hit rate 0.53% among 350,000;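 active = mean inhibition across replicates at least about 35%, with every replicate also reaching that limit, limit read from the data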
Target sequence (P55212 24-179 limits assumed): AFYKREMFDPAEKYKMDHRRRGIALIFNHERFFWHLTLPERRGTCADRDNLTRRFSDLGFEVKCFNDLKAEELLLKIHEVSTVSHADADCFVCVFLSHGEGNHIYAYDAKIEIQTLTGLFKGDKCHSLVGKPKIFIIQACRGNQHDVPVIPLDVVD
Target sequence (P55212 194-293 limits assumed): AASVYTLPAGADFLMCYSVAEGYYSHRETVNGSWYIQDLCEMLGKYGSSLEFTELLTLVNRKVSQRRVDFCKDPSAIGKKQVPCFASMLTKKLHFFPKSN
IN multimer act = counter-screen for LEDGF/p75 integration inhibitors: HIV-1 integrase multimerization activators. TR-FRET HIV-1 integrase multimerization, biochemical. activation, % at 7.7 µM. shares compounds with LEDGF integ inh. hit rate 17% among 2,000; in the data active = activation above about 8.9%
TRFRET interf = counter-screen for LEDGF/p75 integration inhibitors: TR-FRET optical interference. shares compounds with LEDGF integ inh. TR-FRET optical interference counterscreen, HIV-1 IN multimerization. inhibition, % at 7.7 µM. 2,000 tested, under 10 active. AID 1053135;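 active = inhibition above the mean over all tested compounds plus 3 SD, which no compound reached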
LEDGF integ conf = confirmation of HIV-1 LEDGF/p75-dependent integration inhibitors; shares compounds with LEDGF integ inh; TR-FRET LEDGF/p75-dependent HIV-1 integration, biochemical; inhibition, % at 3.7 µM; hit rate 36% among 2,000; AID 1053136; in the data active = inhibition above about 14%
Numbers stand for hits; . = inactive; / = no result given.

SMILES | MBD2 inh | LEDGF integ inh | UHRF1 binding | Casp6 inh | IN multimer act | TRFRET interf | LEDGF integ conf
O=C1CC(c2ccc(O)c(O)c2)Oc2cc(O)cc(O)c21 (configuration not stated) | . | 13 | . | . | . | . | 23
O=C1NC(=Nc2ccc3ccccc3c2)S/C1=C/c1ccco1 | . | . | . | . | / | / | /
c1ccc(-n2c(-c3ccncc3)nnc2-c2ccco2)cc1 | . | 66.8 | . | / | . | . | .
C[C@H]1CN([C@@H](C)CO)S(=O)(=O)c2ccc(C3=CCCCC3)cc2O[C@H]1CN(C)C(=O)C1CCC1 | / | / | / | . | / | / | /
CCOc1cc(CNc2ccc(N3CCOCC3)cc2)cc(Br)c1OCC | . | 14.7 | . | / | . | . | .
COc1cccc(NC(=O)C2CC(=O)N=C(N)S2)c1 (configuration not stated) | . | 17 | . | / | . | . | .
Cc1cc(=O)oc2cc(NC(=O)CC3(CC(=O)O)CCCC3)ccc12 | . | 21 | . | . | . | . | .
CCOc1ccc(N2CSC3=C(C#N)C(c4ccco4)CC(=O)N3C2)cc1 (configuration not stated) | 28.7 | 46.9 | 67.0 | . | 15.0 | . | 40.5
CC1(c2nnc(Cc3ccccc3)o2)CC(c2cccnc2)=NO1 (configuration not stated) | . | 92.5 | . | . | . | . | .
CCCCOc1ccc(C(=O)N/C(=C\c2cccc([N+](=O)[O-])c2)C(=O)OCCC)cc1 | . | . | . | / | / | / | /
COc1ccc(-c2ccc([C@H]3[C@H](C#N)N(C(=O)c4cccnc4)[C@H]3CO)cc2)cc1 | / | / | / | . | / | / | /
Cc1cc(=O)n2[nH]c(-c3ccsc3-n3c(C)ccc3C)cc2n1 | . | 27.8 | . | . | 25.2 | . | 50.0
CCCCCc1c(O)nc(SCC(=O)NCC2CCCO2)[nH]c1=O (configuration not stated) | . | 34 | . | / | . | . | .
CN(C(=S)Nc1cccnc1)c1ccc(O)cc1 | . | 29.2 | . | . | . | . | .
CCOC(=O)c1ccc(CC(=O)c2oc3cc(O)ccc3c2C)o1 | . | . | . | . | / | / | /
O=C1CN(C(=O)COc2ccc(F)cc2Cl)c2ccccc2N1 | . | 23.5 | . | . | . | . | .
CCCC#Cc1ccc([C@@H]2[C@@H](C#N)N(S(C)(=O)=O)[C@@H]2CO)cc1 | / | / | / | . | / | / | /
CC(=O)Nc1ccc2c(COC(=O)CC3Sc4ccccc4NC3=O)cc(=O)oc2c1 (configuration not stated) | . | 13.9 | . | . | 21.1 | . | 13.8
CC(C)NC(=O)N(C)C[C@@H]1Oc2c(NC(=O)c3ccncc3)cccc2C(=O)N([C@H](C)CO)C[C@@H]1C | / | / | / | . | / | / | /
Cn1c(=O)c2c(nc(NN=C3CCCC3)n2C)n(C)c1=O | . | 19.2 | . | . | . | . | .
COc1ccc(/C=C2\CCc3c2nc2ccccc2c3C(=O)O)cc1OC | . | 15 | . | . | . | . | 22
Cc1nc(SCC(=O)NCc2ccc3c(c2)OCO3)c(C#N)c2c1CCCC2 | . | 91 | . | / | . | . | .
CC1(c2nnc(-c3ccccc3)o2)CC(c2cccnc2)=NO1 (configuration not stated) | . | . | . | . | / | / | /
Oc1ccc(/C=N/N=C/c2ccc(O)c(O)c2)cc1O | . | 75 | . | 68 | 32 | . | 90
Cc1[nH]n(C(N)=S)c(=O)c1N=Nc1cccc(Cl)c1 | . | . | . | . | / | / | /
SMILES | MBD2 inh | LEDGF integ inh | UHRF1 binding | Casp6 inh | IN multimer act | TRFRET interf | LEDGF integ conf
COc1cccc(S(=O)(=O)N[C@H]2CC[C@H](CCn3cc(-c4ccccc4)nn3)O[C@H]2CO)c1 | / | / | / | . | / | / | /
O=C(c1ccccc1)c1ccc(O)c(O)c1O | . | 22 | . | 73 | . | . | 42
O=C(Nc1nc(-c2ccc(Cl)s2)cs1)c1ccccc1 | . | . | . | / | / | / | /
COc1cc(-c2ccc3c(=O)c4ccccc4sc3c2)cc(OC)c1OC | . | 16.1 | . | . | 9.3 | . | .
Nn1c(SCC(=O)N2CCCCCC2)nnc1-c1ccncc1 | . | 26 | . | . | . | . | .
CS(=O)c1ccccc1O (configuration not stated) | . | . | . | . | / | / | /
CCc1cc(C(=O)NCC(c2ccc(OC)cc2)N2CCOCC2)sc1C (configuration not stated) | . | . | . | . | / | / | /
COc1cc(/C=C2/C(C)=C(C#N)c3nc(N)c(C#N)c(C)c32)ccc1OCC(=O)O | . | . | . | / | / | / | /
O=C(NCc1n[nH]c(=S)n1-c1ccccc1)c1ccco1 | . | 14.9 | . | / | . | . | .
COc1cccc(/C=N/N2CCOCC2)c1O | . | . | . | . | / | / | /
CCOC(=O)c1[nH]c2c(c1C)C(=O)CC(c1ccco1)C2 (configuration not stated) | . | . | . | . | / | / | /
CC(C)C[C@H]1CN([C@@H](Cc2ccccc2)CN2CCC[C@@H]2CN2C(=O)C(=O)NC[C@@H]2Cc2ccccc2)C(=O)C(=O)N1CC1CCCCC1 | . | . | . | . | / | / | /
CCOc1nc(Nc2ccccc2)nc(OCC)n1 | . | 23.5 | . | . | . | . | .
Cc1ccccc1S(=O)(=O)N1CCCCN2[C@@H](CO)[C@@H](c3ccc(-c4cncnc4)cc3)[C@@H]2C1 | / | / | / | . | / | / | /
c1cc2c(cc1CNc1ccc(N3CCOCC3)cc1)OCO2 | . | 15.7 | . | . | . | . | .
N#CC1=C2SCN(c3ccccc3)CN2C(=O)CC1c1cccs1 (configuration not stated) | . | . | . | / | / | / | /
CN(C)Cc1cc(O)c(CN(C)C)cc1O | . | 23.9 | . | . | . | . | 29.7
CC(C)(C)c1cc(CCC(=O)NCCc2ccccn2)cc(C(C)(C)C)c1O | . | . | . | . | / | / | /
FC(F)(F)c1cccc(OCCOCCn2cncn2)c1 | . | 20.7 | . | / | . | . | .
COc1ccc(-c2csc(NC(=O)c3ccccc3F)c2C(=O)O)cc1 | . | 15 | . | . | . | . | .
CCc1ccc(CN2CCC(CO)(CC3CCCCO3)CC2)o1 (configuration not stated) | . | 13.3 | . | . | . | . | .
CCC(=O)N[C@H]1CC[C@@H](CCn2cc(CN(C)C)nn2)O[C@@H]1CO | / | / | / | . | / | / | /
O=C1C2C3C=CC(C3)C2C(=O)N1c1ccccc1OS(=O)(=O)c1ccccc1 (configuration not stated) | . | 21.4 | . | / | . | . | .
COc1cccc(C=Nc2ccc(N3CCOCC3)cc2)c1O | . | 17.9 | . | . | . | . | .
Cn1c(=O)c2c(nc(NNC(=O)C(F)(F)F)n2C)n(C)c1=O | . | . | . | . | / | / | /
Cc1ccc(S(=O)(=O)Nc2ccc3c(c2)C(=O)N([C@H](C)CO)C[C@H](C)[C@@H](CN(C)C(=O)Nc2ccc(F)cc2)OCCCC[C@@H](C)O3)cc1 | / | / | / | . | / | / | /
